Results published in PubChem BioAssay (NCI).
This is part of a sample that, as a whole, favours compounds with a hit. Of some 83,000 tested, about 20% had one in any assay.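 Cells were grown in 96-well plates and exposed to the test compound at a single concentration for 48 hours; results are reported as percent growth, with values below 10 considered active.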 Calls of active or inactive are those of the source.

Assays:
Test in all cases: NCI-60 one-dose screen, 48 h (100 = growth as untreated, 0 = no growth, -100 = all killed)
Details in all cases: 10 µM
HCT-15 colon = tested on: HCT-15 colon
HT29 colon = tested on: HT29 colon
SNB-75 CNS = tested on: SNB-75 CNS
U251 CNS = tested on: U251 CNS
PC-3 prostate = tested on: PC-3 prostate
SK-MEL-5 melanoma = tested on: SK-MEL-5 melanoma
UACC-62 melanoma = tested on: UACC-62 melanoma
LOX IMVI melanoma = tested on: LOX IMVI melanoma
SK-MEL-28 melanoma = tested on: SK-MEL-28 melanoma
SNB-19 CNS = tested on: SNB-19 CNS

Measured: growth

CC1(C)CC[C@]2(C(=O)N3CCOCC3)CC[C@]3(C)C(=CC[C@@H]4[C@@]5(C)CC[C@H](NCO)C(C)(C)[C@@H]5CC[C@]43C)[C@H]2C1
active: HCT-15 colon -83% | HT29 colon -60.8% | SNB-75 CNS -93.2% | U251 CNS -88.7% | PC-3 prostate -61.6% | SK-MEL-5 melanoma -97.6% | UACC-62 melanoma -93.9% | LOX IMVI melanoma -83.8% | SK-MEL-28 melanoma -98.9%

Brc1ccc(/C=N/Nc2ncnc3sc4c(c23)CCN(Cc2ccccc2)C4)cc1
inactive: HCT-15 colon 58.3% | U251 CNS 61.1% | PC-3 prostate 61.6% | SK-MEL-5 melanoma 94.8% | LOX IMVI melanoma 46.9% | SK-MEL-28 melanoma 41.9%
active: HT29 colon 4.77% | SNB-75 CNS -7.37%

Oc1ccc(/C=C2\CCCc3cc4ccc(O)cc4[o+]c32)c(O)c1
inactive: HCT-15 colon 10.1% | HT29 colon 88.5% | SNB-75 CNS 91.9% | PC-3 prostate 28.8% | SK-MEL-5 melanoma 69.6% | SK-MEL-28 melanoma 33.9%
active: U251 CNS 8.94% | LOX IMVI melanoma -31.1%

C/C(=N\N=C\c1ccc(Cl)c([N+](=O)[O-])c1)c1ccc2c(c1)Nc1ccccc1S2
inactive: HCT-15 colon 50.8% | HT29 colon 35.5% | SNB-19 CNS 31.2% | PC-3 prostate 13.5% | SK-MEL-5 melanoma 38.8% | UACC-62 melanoma 38.8% | LOX IMVI melanoma 37.2%
active: U251 CNS -35%

Cc1ccc(/C=C(\C#N)n2nnc3c(F)cccc32)cc1
active: HT29 colon 2.75% | U251 CNS -26.1% | SK-MEL-5 melanoma -23.5% | LOX IMVI melanoma -9.47%
inactive: HCT-15 colon 12.2% | SNB-19 CNS 23.6% | PC-3 prostate 24.7% | UACC-62 melanoma 36.8%

C=C1CC[C@H](C(=C)C)[C@H]2C=C(C)C(=O)C3=C(C(=O)[C@@](C)(O)C3)[C@H]12
active: HCT-15 colon -80.8% | HT29 colon -37.6% | SNB-75 CNS -71% | U251 CNS -95.9% | PC-3 prostate -73.2% | SK-MEL-5 melanoma -90.4% | UACC-62 melanoma -53.5% | LOX IMVI melanoma -75.9% | SK-MEL-28 melanoma -89.2%

COc1cc(/C=C/C(=O)c2ccc(S(=O)(=O)NCCNc3nc(Nc4ccc(F)cc4)nc(N(C)C)n3)cc2)cc(OC)c1OC
inactive: SNB-75 CNS 88.2% | SK-MEL-5 melanoma 32.4% | UACC-62 melanoma 34.2% | SK-MEL-28 melanoma 18%
active: HCT-15 colon -65.9% | HT29 colon -56.7% | U251 CNS -81.2% | PC-3 prostate 9.45% | LOX IMVI melanoma -100%
